# This is part of a sample that, as a whole, favours compounds with a hit. Of some 79,000 tested, about 15% had one in any assay. A number with no mark means an inactive call. Calls of active or inactive are those of the source. No stated cut-off is given here; in the data, active means growth inhibition above about 70%; inactive means the rest.
# Key:
# [1] = NCI Yeast Anticancer Drug Screen. Data for the rad52 strain (AID 147);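 further: 0% = growth of vehicle-treated control cultures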; conditions: S. cerevisiae rad52 mutant growth inhibition, active compounds read high
# Procedure, shortened: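 Measured: yeast growth inhibition. System: strain with a defined DNA damage repair alteration. Reference: vehicle-treated control cultures.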
# [2] = NCI Yeast Anticancer Drug Screen. Data for the rad50EPP+ strain (AID 151);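 further: 0% = growth of vehicle-treated control cultures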; conditions: S. cerevisiae rad50 mutant strain, active compounds read high
# Procedure, shortened: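 One strain with a rad50 alteration (rad50EPP+) was compound-treated, its growth then compared to that of vehicle controls.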
# [3] = NCI Yeast Anticancer Drug Screen. Data for the mgt1 strain (AID 153); conditions: S. cerevisiae mgt1 mutant growth inhibition, active compounds read high
# Procedure, shortened: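 After exposure of the mgt1 yeast mutant to compound, growth was measured and reported as inhibition compared with vehicle controls.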
# [4] = NCI Yeast Anticancer Drug Screen. Data for the rad50 strain (AID 155);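 further: 0% = growth of vehicle-only cultures of the same strain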; conditions: S. cerevisiae rad50 strain growth inhibition, active compounds read high
# Procedure, shortened: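 Relative growth inhibition (compound vs vehicle) was measured in yeast with a defined repair-gene alteration.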
# [5] = NCI Yeast Anticancer Drug Screen. Data for the mec2-1 strain (AID 157); conditions: S. cerevisiae mec2-1 strain, active compounds read high
# Procedure, shortened: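 Test agents were screened against the mec2-1 yeast strain, with defined DNA repair or cell cycle alteration. Growth was scored as inhibition against vehicle-only controls.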
# [6] = NCI Yeast Anticancer Drug Screen. Data for the sgs1 mgt1 strain (AID 161);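 further: 0% = growth of cultures given vehicle only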; conditions: S. cerevisiae sgs1 mgt1 strain, active compounds read high
# Procedure, shortened: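 Inhibition of yeast growth, normalised to vehicle-treated controls, is reported for a strain bearing genetic alterations in DNA damage repair.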
# [7] = NCI Yeast Anticancer Drug Screen. Data for the CLN2oe strain (AID 163);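 further: 0% = growth of vehicle-only control cultures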; conditions: S. cerevisiae CLN2oe strain, active compounds read high
# Procedure, shortened: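 Here, growth inhibition in a cell-cycle-altered yeast strain after compound exposure was quantified against vehicle control growth.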
# [8] = NCI Yeast Anticancer Drug Screen. Data for the cln2 rad14 strain (AID 165);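 further: 0% = growth equal to vehicle treated cultures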; conditions: S. cerevisiae cln2 rad14 strain, active compounds read high
# Procedure, shortened: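 Growth of compound-exposed yeast (cln2 rad14 genotype) measured and expressed as inhibition relative to vehicle.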
# [9] = NCI Yeast Anticancer Drug Screen. Data for the bub3 strain (AID 167); conditions: S. cerevisiae bub3 mutant strain, active compounds read high
# Procedure, shortened: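 Screening used yeast with an engineered genetic alteration affecting cell cycle control. Compound-exposed cultures were compared with vehicle cultures, and reduced growth was taken as inhibition.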
# [10] = NCI Yeast Anticancer Drug Screen. Data for the wt2 strain (AID 169);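 further: 0% = growth of vehicle-treated yeast cultures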; conditions: S. cerevisiae wt2 strain growth inhibition, active compounds read high
# Procedure, shortened: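 Genetically defined yeast strains from a DNA-repair/cell-cycle panel were used. Compound-exposed yeast growth was measured, and the inhibition was calculated relative to vehicle treatment.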
# [11] = NCI Yeast Anticancer Drug Screen. Data for the mlh1 strain (AID 171);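 further: 0% = growth of vehicle-treated control cultures of the same strain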; conditions: S. cerevisiae mlh1 strain growth inhibition, active compounds read high
# Procedure, shortened: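 Here the genetically defined yeast mutant is grown with each compound, and the extent to which its growth falls below that of vehicle-exposed cells is reported.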
# [12] = NCI Yeast Anticancer Drug Screen. Data for the sgs1 strain (AID 173);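 further: 0% = growth of vehicle-only control cultures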; conditions: S. cerevisiae sgs1 mutant, active compounds read high
# Procedure, shortened: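 Relative growth inhibition, referenced to vehicle, was determined in a yeast strain with a defined alteration affecting DNA damage repair or cell cycle control after compound exposure.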
# [13] = NCI Yeast Anticancer Drug Screen. Data for the mlh1 rad18 strain (AID 175); conditions: S. cerevisiae mlh1 rad18 strain growth inhibition, active compounds read high
# Procedure, shortened: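 In this whole-cell yeast screen, a strain with altered DNA damage repair is challenged with compound, and its growth is measured against matched vehicle-treated controls.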
# [14] = NCI Yeast Anticancer Drug Screen. Data for the wt1 strain (AID 149);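 further: 0% = growth of vehicle-treated wt1 cultures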; conditions: S. cerevisiae wt1 strain (SPY 50644) growth inhibition, active compounds read high
# Procedure, shortened: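 Using yeast strain wt1, compound-induced growth inhibition was determined against vehicle-treated cultures.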
# [15] = NCI Yeast Anticancer Drug Screen. Data for the rad14 strain (AID 159);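 further: 0% = growth of vehicle-treated control cultures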; conditions: S. cerevisiae rad14 strain growth inhibition, active compounds read high
# Procedure, shortened: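 Screen for anticancer potential: a yeast strain altered in DNA damage repair is grown with compound, and reduced growth is quantified against vehicle controls.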
# [16] = at 5.0 µM (retest, dose inferred, filed as 0.5)
# [17] = at 50.0 µM (retest, dose inferred, filed as 5.0)
structure (smiles),measurement,setting,value
Nc1ccccc1C(=O)OCCc1ccccc1,growth inhibition,[1]; at 1.2 µM,-9%
same,growth inhibition,[1]; at 3.7 µM,-4%
same,growth inhibition,[1]; at 11.0 µM,-21%
same,growth inhibition,[1]; at 33.0 µM,-3%
same,growth inhibition,[1]; at 100.0 µM,91% (active)
same,growth inhibition,[2]; at 1.2 µM,-23%
same,growth inhibition,[2]; at 3.7 µM,-9%
same,growth inhibition,[2]; at 11.0 µM,13%
same,growth inhibition,[2]; at 33.0 µM,22%
same,growth inhibition,[2]; at 100.0 µM,73% (active)
same,growth inhibition,[3]; at 1.2 µM,-74%
same,growth inhibition,[3]; at 3.7 µM,-63%
same,growth inhibition,[3]; at 11.0 µM,-62%
same,growth inhibition,[3]; at 33.0 µM,-52%
same,growth inhibition,[3]; at 100.0 µM,96% (active)
same,growth inhibition,[4]; at 1.2 µM,-3%
same,growth inhibition,[4]; at 3.7 µM,-7%
same,growth inhibition,[4]; [16],36%
same,growth inhibition,[4]; at 11.0 µM,-31%
same,growth inhibition,[4]; at 33.0 µM,13%
same,growth inhibition,[4]; [17],93% (active)
same,growth inhibition,[4]; at 50.0 µM,82.9% (active)
same,growth inhibition,[4]; at 100.0 µM,97% (active)
same,growth inhibition,[5]; at 1.2 µM,-8%
same,growth inhibition,[5]; at 3.7 µM,-4%
same,growth inhibition,[5]; [16],38%
same,growth inhibition,[5]; at 11.0 µM,-6%
same,growth inhibition,[5]; at 33.0 µM,13%
same,growth inhibition,[5]; [17],99% (active)
same,growth inhibition,[5]; at 50.0 µM,48.1%
same,growth inhibition,[5]; at 100.0 µM,85% (active)
same,growth inhibition,[6]; [16],-17%
same,growth inhibition,[6]; [17],74% (active)
same,growth inhibition,[6]; at 50.0 µM,68%
same,growth inhibition,[7]; at 1.2 µM,19%
same,growth inhibition,[7]; at 3.7 µM,17%
same,growth inhibition,[7]; at 11.0 µM,14%
same,growth inhibition,[7]; at 33.0 µM,-1%
same,growth inhibition,[7]; at 100.0 µM,91% (active)
same,growth inhibition,[8]; [16],62%
same,growth inhibition,[8]; [17],76% (active)
same,growth inhibition,[8]; at 50.0 µM,44.5%
same,growth inhibition,[9]; at 1.2 µM,-10%
same,growth inhibition,[9]; at 3.7 µM,0%
same,growth inhibition,[9]; [16],12%
same,growth inhibition,[9]; at 11.0 µM,-1%
same,growth inhibition,[9]; at 33.0 µM,5%
same,growth inhibition,[9]; [17],78% (active)
same,growth inhibition,[9]; at 50.0 µM,89.5% (active)
same,growth inhibition,[9]; at 100.0 µM,76% (active)
same,growth inhibition,[10]; at 1.2 µM,-16%
same,growth inhibition,[10]; at 3.7 µM,-15%
same,growth inhibition,[10]; at 11.0 µM,3%
same,growth inhibition,[10]; at 33.0 µM,-12%
same,growth inhibition,[10]; at 100.0 µM,94% (active)
same,growth inhibition,[11]; at 1.2 µM,-15%
same,growth inhibition,[11]; at 3.7 µM,-17%
same,growth inhibition,[11]; at 11.0 µM,-18%
same,growth inhibition,[11]; at 33.0 µM,-7%
same,growth inhibition,[11]; at 100.0 µM,97% (active)
same,growth inhibition,[12]; at 1.2 µM,-38%
same,growth inhibition,[12]; at 3.7 µM,-32%
same,growth inhibition,[12]; at 11.0 µM,-32%
same,growth inhibition,[12]; at 33.0 µM,-28%
same,growth inhibition,[12]; at 100.0 µM,94% (active)
same,growth inhibition,[13]; [16],34%
same,growth inhibition,[13]; [17],87% (active)
same,growth inhibition,[13]; at 50.0 µM,85.7% (active)
CCN(CCCl)c1cc(CN(C)C)cc(NC(=O)c2ccc(C(=O)Nc3cc(CN(C)C)cc(N(CC)CCCl)c3)cc2)c1,growth inhibition,[14]; at 1.2 µM,9%
same,growth inhibition,[14]; at 3.7 µM,20%
same,growth inhibition,[14]; at 11.0 µM,9%
same,growth inhibition,[14]; at 33.0 µM,8%
same,growth inhibition,[14]; at 100.0 µM,40%
same,growth inhibition,[2]; at 1.2 µM,17%
same,growth inhibition,[2]; at 3.7 µM,32%
same,growth inhibition,[2]; at 11.0 µM,9%
same,growth inhibition,[2]; at 33.0 µM,19%
same,growth inhibition,[2]; at 100.0 µM,35%
same,growth inhibition,[3]; at 1.2 µM,5%
same,growth inhibition,[3]; at 3.7 µM,3%
same,growth inhibition,[3]; at 11.0 µM,-6%
same,growth inhibition,[3]; at 33.0 µM,10%
same,growth inhibition,[3]; at 100.0 µM,89% (active)
same,growth inhibition,[4]; at 1.2 µM,3%
same,growth inhibition,[4]; at 3.7 µM,11%
same,growth inhibition,[4]; [16],36%
same,growth inhibition,[4]; at 11.0 µM,4%
same,growth inhibition,[4]; at 33.0 µM,58%
same,growth inhibition,[4]; [17],93% (active)
same,growth inhibition,[4]; at 50.0 µM,73.5% (active)
same,growth inhibition,[4]; at 100.0 µM,96% (active)
same,growth inhibition,[5]; at 1.2 µM,-8%
same,growth inhibition,[5]; at 3.7 µM,1%
same,growth inhibition,[5]; [16],26%
same,growth inhibition,[5]; at 11.0 µM,-9%
same,growth inhibition,[5]; at 33.0 µM,8%
same,growth inhibition,[5]; [17],95% (active)
same,growth inhibition,[5]; at 50.0 µM,37.5%
same,growth inhibition,[5]; at 100.0 µM,90% (active)
same,growth inhibition,[15]; at 1.2 µM,-11%
same,growth inhibition,[15]; at 3.7 µM,-13%
same,growth inhibition,[15]; at 11.0 µM,-6%
same,growth inhibition,[15]; at 33.0 µM,56%
same,growth inhibition,[15]; at 100.0 µM,96% (active)
same,growth inhibition,[6]; [16],39%
same,growth inhibition,[6]; [17],97% (active)
same,growth inhibition,[6]; at 50.0 µM,65.2%
same,growth inhibition,[7]; at 1.2 µM,15%
same,growth inhibition,[7]; at 3.7 µM,14%
same,growth inhibition,[7]; at 11.0 µM,17%
same,growth inhibition,[7]; at 33.0 µM,27%
same,growth inhibition,[7]; at 100.0 µM,47%
same,growth inhibition,[8]; [16],6%
same,growth inhibition,[8]; [17],58%
same,growth inhibition,[8]; at 50.0 µM,35%
same,growth inhibition,[9]; at 1.2 µM,-30%
same,growth inhibition,[9]; at 3.7 µM,-28%
same,growth inhibition,[9]; [16],32%
same,growth inhibition,[9]; at 11.0 µM,-14%
same,growth inhibition,[9]; at 33.0 µM,-22%
same,growth inhibition,[9]; [17],97% (active)
same,growth inhibition,[9]; at 50.0 µM,-8.9%
same,growth inhibition,[9]; at 100.0 µM,75% (active)
same,growth inhibition,[10]; at 1.2 µM,-12%
same,growth inhibition,[10]; at 3.7 µM,-19%
same,growth inhibition,[10]; at 11.0 µM,-16%
same,growth inhibition,[10]; at 33.0 µM,3%
same,growth inhibition,[10]; at 100.0 µM,89% (active)
same,growth inhibition,[11]; at 1.2 µM,-6%
same,growth inhibition,[11]; at 3.7 µM,-6%
same,growth inhibition,[11]; at 11.0 µM,-9%
same,growth inhibition,[11]; at 33.0 µM,28%
same,growth inhibition,[11]; at 100.0 µM,90% (active)
same,growth inhibition,[12]; at 1.2 µM,5%
same,growth inhibition,[12]; at 3.7 µM,3%
same,growth inhibition,[12]; at 11.0 µM,7%
same,growth inhibition,[12]; at 33.0 µM,65%
same,growth inhibition,[12]; at 100.0 µM,94% (active)
same,growth inhibition,[13]; [16],71% (active)
same,growth inhibition,[13]; [17],98% (active)
same,growth inhibition,[13]; at 50.0 µM,91.7% (active)

# — PubChem BioAssay (NCI)
